Experimental data as given in PubChem BioAssay (NCATS).
Inconclusive results are not listed. Calls of active or inactive are those of the source. Unless noted, calls come from the whole dose curve; as a rule, active = well fitted curve in the direction sought with a large enough effect; inconclusive = small, poorly fitted or top-dose-only effect, or another doubt; inactive = no such curve, though single readings can be large; an effect the other way counts as inactive or inconclusive.

Legend:
[1] = AP1 Signaling Pathway (AID 357; active = well fitted curve in either direction with a large enough effect, not every such curve was filed as active;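 note: ME-180 reporter cells stimulated with EGF at its EC50 level; % is set by controls: 0 for no effect and ±100 for the full control effect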); conditions: ME-180 AP-1-bla reporter, EGF-induced, beta-lactamase ratio, 5 h; at 7.69 µM (top of the series) unless noted
Outline: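 First, ME-180 AP-1-bla cells were cultured overnight at 37 °C in low-serum Opti-MEM. Next, titrated compounds with EC50 EGF were incubated 5 hours. Finally, CCF4 was added for 2.5 hours and the 460/530 nm ratio recorded.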

[2] = biological target: Cytochrome P450 1A2 (Homo sapiens) (UniProt P05177); assay: p450-cyp1a2 (AID 410; calls by dose curve; note: potency is the fitted concentration of half-maximal effect;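 for activity change, negative = inhibition: -100% = full effect of reference inhibitor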)
Cytochrome P450 1A2 (Homo sapiens), sequence (P05177 whole entry, looked up): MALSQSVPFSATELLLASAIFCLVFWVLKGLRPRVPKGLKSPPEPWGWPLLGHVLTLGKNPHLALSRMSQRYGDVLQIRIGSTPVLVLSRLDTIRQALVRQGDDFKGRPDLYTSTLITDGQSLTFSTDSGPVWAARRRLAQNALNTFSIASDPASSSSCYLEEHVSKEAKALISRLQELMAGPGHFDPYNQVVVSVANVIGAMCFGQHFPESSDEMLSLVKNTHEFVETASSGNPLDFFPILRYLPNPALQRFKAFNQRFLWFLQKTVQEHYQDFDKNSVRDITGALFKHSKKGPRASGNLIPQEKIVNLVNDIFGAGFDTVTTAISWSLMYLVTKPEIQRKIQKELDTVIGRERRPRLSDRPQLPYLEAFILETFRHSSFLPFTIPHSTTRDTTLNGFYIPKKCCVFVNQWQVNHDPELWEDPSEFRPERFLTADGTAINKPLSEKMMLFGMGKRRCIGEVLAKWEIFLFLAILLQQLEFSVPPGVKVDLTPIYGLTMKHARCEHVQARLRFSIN
Outline: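 20nM CYP1A2, 100uM Luciferin-ME (=Km), 100mM KPO4; cpd 10 min RT; +NADPH regen, 60 min RT; stop/detect 20 min; luminescence. Normalized to furafylline 57 uM = full inhibition.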

[3] = NFAT Signaling Pathway (AID 444; active = well fitted curve in either direction with a large enough effect, not every such curve was filed as active;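 note: carbachol stimulus at about its EC50 of 1 µM final; % is set by controls: 0 for no effect and ±100 for the full control effect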); conditions: Jurkat NFAT-bla M1, carbachol, beta-lactamase ratio, 5 h; at 7.69 µM (top of the series) unless noted
Outline: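 Jurkat cells with NFAT-driven β-lactamase reporter and co-expressed M1 receptor, stimulated with carbachol (final 1 uM, ~EC50), compound titration, 5 h at 37 °C. CCF4 loaded 1 h at RT; 460/530 nm ratio gave %activity and AC50.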

[4] = Stat Signaling Pathway (AID 446; active = well fitted curve in either direction with a large enough effect, not every such curve was filed as active;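 note: ME-180 cervical cancer cells given 40 pM IL-6 alongside compound; SIE-controlled beta-lactamase reporter measured as 460/530 nm FRET emission ratio; % is set by controls: 0 for no effect and ±100 for the full control effect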); conditions: ME-180 (cervical carcinoma) SIE beta-lactamase reporter, IL-6 stimulated, 5 h; at 7.69 µM (top of the series) unless noted
Outline: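 Compound effects on IL-6-induced STAT reporter activity were measured in ME-180 cells. After overnight culture, cells were co-treated with 40 pM IL-6 for 5 hrs before beta-lactamase substrate loading at room temperature.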

[5] = biological target: Glucocorticoid receptor (Homo sapiens) (UniProt P04150); assay: GR-GFP Redistribution (AID 450;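 active = compounds whose dose series gives a full or clear partial fitted curve of increased nuclear translocation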; note: potency is the fitted concentration of half-maximal effect); conditions: U2OS GR-GFP nuclear translocation, laser cytometry, 2 h
Glucocorticoid receptor (Homo sapiens), sequence (P04150 whole entry, looked up, the tested form may be a part): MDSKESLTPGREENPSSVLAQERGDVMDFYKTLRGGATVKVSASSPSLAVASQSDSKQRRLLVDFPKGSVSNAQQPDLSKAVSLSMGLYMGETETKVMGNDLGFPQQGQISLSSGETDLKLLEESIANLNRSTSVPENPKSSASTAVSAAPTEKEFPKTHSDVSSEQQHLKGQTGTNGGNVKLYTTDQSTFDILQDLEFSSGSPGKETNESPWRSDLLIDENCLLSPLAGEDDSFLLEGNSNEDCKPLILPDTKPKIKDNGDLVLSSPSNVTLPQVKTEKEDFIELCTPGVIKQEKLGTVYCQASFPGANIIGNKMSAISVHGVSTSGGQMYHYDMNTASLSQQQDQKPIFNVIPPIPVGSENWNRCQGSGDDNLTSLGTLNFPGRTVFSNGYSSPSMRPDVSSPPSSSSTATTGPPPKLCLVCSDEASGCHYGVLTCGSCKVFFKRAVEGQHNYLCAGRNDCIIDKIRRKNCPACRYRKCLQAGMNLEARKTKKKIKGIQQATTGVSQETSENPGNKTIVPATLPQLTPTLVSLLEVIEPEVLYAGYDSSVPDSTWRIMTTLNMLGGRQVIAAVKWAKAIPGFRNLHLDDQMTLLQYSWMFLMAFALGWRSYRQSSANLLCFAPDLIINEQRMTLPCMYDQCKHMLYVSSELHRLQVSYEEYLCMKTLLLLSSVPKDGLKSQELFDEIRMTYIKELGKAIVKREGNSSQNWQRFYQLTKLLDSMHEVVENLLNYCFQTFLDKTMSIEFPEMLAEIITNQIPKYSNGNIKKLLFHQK

[6] = biological target: Mitogen-activated protein kinase 10 (Mus musculus) (UniProt Q61831); assay: JNK3 AlphaScreen Assay (AID 530; active = well fitted curve in either direction with a large enough effect, not every such curve was filed as active;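 note: kinase came from lysate of stimulated human HepG2 cells; signal reports phosphorylation of biotinylated GST-cJun 1-79 at Ser73 with 10 µM ATP; % is set by controls: 0 for no effect and ±100 for the full control effect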)
Outline: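 HepG2 lysate (IL-1b/TNFa pre-activated) + biotin-GST-cJun 1-79 + anti-pSer73 cJun; cpd titration, 15 min RT; ATP 10 uM start; Tris pH 7.6, MgCl2, DTT, vanadate; beads in EDTA buffer; AlphaScreen.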

[7] = biological target: 3',5'-cyclic-AMP phosphodiesterase 4B (Homo sapiens) (UniProt Q07343); assay: qHTS Assay for Inhibitors of PDE-IV (AID 607; active = well fitted activation curve with a large enough effect in the main read-out, with a control signal flat, not every such curve was filed as active; note: % of control where 0% means no effect)
3',5'-cyclic-AMP phosphodiesterase 4B (Homo sapiens), sequence (Q07343 whole entry, looked up): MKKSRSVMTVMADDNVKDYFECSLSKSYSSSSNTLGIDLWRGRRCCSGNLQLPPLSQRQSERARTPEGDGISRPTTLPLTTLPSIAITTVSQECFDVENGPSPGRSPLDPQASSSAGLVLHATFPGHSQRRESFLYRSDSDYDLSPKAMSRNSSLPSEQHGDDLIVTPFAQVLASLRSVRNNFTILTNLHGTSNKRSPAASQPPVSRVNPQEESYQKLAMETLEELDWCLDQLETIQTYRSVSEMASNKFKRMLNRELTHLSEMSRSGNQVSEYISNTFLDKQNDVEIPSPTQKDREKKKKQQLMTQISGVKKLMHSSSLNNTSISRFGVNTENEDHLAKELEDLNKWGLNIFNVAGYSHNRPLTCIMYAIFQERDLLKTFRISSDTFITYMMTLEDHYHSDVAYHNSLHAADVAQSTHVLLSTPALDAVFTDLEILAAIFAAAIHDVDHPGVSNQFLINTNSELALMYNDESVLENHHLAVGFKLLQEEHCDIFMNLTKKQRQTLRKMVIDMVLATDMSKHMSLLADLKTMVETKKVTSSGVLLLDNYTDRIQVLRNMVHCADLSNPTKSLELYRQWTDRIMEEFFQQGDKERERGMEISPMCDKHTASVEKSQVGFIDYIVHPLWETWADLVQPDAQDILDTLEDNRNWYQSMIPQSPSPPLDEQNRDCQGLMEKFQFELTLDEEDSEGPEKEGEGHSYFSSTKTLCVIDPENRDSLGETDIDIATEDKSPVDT
Outline: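 ACTOne HEK293 cells carry a modified cAMP-gated CNG channel and express endogenous PDE4; plated 1000 cells/well, compounds up to 22.9 uM final. Membrane-potential dye fluorescence (ex 535/em 590) was read; parental cells received 10 uM forskolin + 100 uM RO 20-1724.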

[8] = qHTS Assay for Lipid Storage Modulators (AID 1519; calls by dose curve); conditions: Drosophila S3 cells, BODIPY lipid droplet/cell ratio, laser cytometry, cells loaded with oleic acid; for activity change, negative = inhibition: at 57.5 µM (top of the series)
Outline: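 Cells seeded at 5,000 per well were treated with compounds over a concentration series and loaded with oleic acid (400 uM, as added). Lipid droplet fluorescence (488 nm excitation, 500-530 nm channel) was read by laser-scanning cytometry and normalized to 20 uM Triacsin C.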

[9] = biological target: Dual specificity protein kinase CLK4 (Homo sapiens) (UniProt Q9HAZ1); assay: qHTS Assay for Inhibitors of CDC-like Kinase 4 (Kinase-Glo Assay) (AID 1770); note: nearly all actives have a fitted effect of over 65% in size; note: potency is the fitted concentration of half-maximal effect
Dual specificity protein kinase CLK4 (Homo sapiens), sequence (Q9HAZ1 whole entry, looked up): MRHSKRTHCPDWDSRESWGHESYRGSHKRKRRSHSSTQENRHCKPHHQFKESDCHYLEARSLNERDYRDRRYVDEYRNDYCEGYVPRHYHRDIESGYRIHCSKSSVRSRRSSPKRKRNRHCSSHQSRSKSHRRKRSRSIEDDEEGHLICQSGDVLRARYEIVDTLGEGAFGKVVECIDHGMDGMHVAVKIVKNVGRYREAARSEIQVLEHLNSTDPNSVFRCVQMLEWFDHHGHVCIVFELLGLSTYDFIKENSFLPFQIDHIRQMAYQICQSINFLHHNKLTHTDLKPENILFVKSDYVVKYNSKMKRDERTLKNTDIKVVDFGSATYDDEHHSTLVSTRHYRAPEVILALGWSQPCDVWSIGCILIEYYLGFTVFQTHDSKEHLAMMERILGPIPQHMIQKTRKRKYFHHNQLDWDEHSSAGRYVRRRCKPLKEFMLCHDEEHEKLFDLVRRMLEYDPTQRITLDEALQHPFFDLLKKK
Outline: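 Substrate mix (RS peptide 100 uM, ATP 1 uM) dispensed, compound pinned in, then Clk4 added to 25 nM final. Incubated 4.5 h at RT; Kinase-Glo reagent added, luminescence read after 5 min.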

[10] = biological target: Dual specificity protein kinase CLK4 (Homo sapiens) (UniProt Q9HAZ1); assay: qHTS Assay for Inhibitors of CDC-like Kinase 4 (ADP-Glo Assay) (AID 1771); note: nearly all actives have a fitted effect of over 70% in size; note: potency is the fitted concentration of half-maximal effect
Outline: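 25 nM Clk4, 100 uM RS peptide, 1 uM ATP (final); 2 mM MgCl2, 0.5 mM EGTA, 2.5 mM DTT, 0.01% Triton X-100; 1 hr RT. ADP-Glo readout: ATP depletion 45 min, conversion/luciferase 30 min, luminescence.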

[11] = biological target: Dual specificity protein kinase CLK4 (Homo sapiens) (UniProt Q9HAZ1); assay: qHTS Assay for Inhibitors of CDC-like Kinase 4 (ADP-FP Assay) (AID 1795); note: nearly all actives have a fitted effect of over 60% in size; note: potency is the fitted concentration of half-maximal effect
Outline: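 Clk4 6.25 nM; RS peptide 100 uM; ATP 1 uM; 25 mM Tris pH 7.5, 10 mM MgCl2; 1 h reaction. ADP detected via antibody/orange tracer FP displacement; TG003 positive control.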

[12] = biological target: Ubiquitin carboxyl-terminal hydrolase 1 (Homo sapiens) (UniProt O94782); assay: Inhibitors of USP1/UAF1: Pilot qHTS (AID 504865);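 note: rhodamine fluorescence freed from ubiquitin-rhodamine substrate followed over time; top concentration of the series differs between compounds; % is set by controls: 0 for no effect and ±100 for the full control effect; nearly all actives have a fitted effect of over 35% in size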
Ubiquitin carboxyl-terminal hydrolase 1 (Homo sapiens), sequence (O94782 whole entry, looked up): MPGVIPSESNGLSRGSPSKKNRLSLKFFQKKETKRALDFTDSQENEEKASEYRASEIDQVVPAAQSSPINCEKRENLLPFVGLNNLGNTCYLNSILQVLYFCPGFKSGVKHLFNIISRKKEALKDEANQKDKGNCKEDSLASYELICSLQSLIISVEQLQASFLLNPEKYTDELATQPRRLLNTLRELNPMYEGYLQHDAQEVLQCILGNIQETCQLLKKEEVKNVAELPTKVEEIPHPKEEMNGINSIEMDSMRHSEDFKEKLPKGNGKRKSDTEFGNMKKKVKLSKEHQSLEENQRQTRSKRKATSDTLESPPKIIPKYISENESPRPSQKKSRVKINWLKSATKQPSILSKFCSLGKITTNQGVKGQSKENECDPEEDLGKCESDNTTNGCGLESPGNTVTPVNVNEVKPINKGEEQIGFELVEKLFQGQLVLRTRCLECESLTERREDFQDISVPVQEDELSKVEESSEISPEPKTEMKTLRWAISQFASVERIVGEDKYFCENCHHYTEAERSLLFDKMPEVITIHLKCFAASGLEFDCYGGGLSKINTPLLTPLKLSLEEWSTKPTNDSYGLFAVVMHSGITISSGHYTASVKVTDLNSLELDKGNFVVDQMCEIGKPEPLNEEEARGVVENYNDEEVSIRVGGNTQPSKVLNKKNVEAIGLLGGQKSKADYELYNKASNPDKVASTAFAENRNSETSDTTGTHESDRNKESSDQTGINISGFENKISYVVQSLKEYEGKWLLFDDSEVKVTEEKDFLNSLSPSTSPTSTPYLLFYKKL
Outline: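 In 50mM HEPES pH 7.8 containing 0.5mM EDTA, 1mM TCEP, 0.1 mg/ml BSA and 0.01% Tween-20, 1nM USP1/UAF1 is exposed to compound for 15 min, then Ub-Rho (150nM final) is added and fluorescence is read over time.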

[13] = Primary qHTS for small molecule stabilizers of the endoplasmic reticulum resident proteome: Secreted ER Calcium Modulated Protein (SERCaMP) assay (AID 1508630); note: % is set by controls: 0 for no effect and ±100 for the full control effect
Outline: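 The SH-SY5Y reporter protocol was run at 3 concentrations up to 38.3 uM (primary) or 11 concentrations (follow-up): 16 h compound, 100 nM thapsigargin for 4 h, then extracellular luciferase luminescence.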

[14] = biological target: Lysosomal acid glucosylceramidase (Homo sapiens) (UniProt P04062); assay: Glucocerebrosidase-p2 (AID 348; in the data active = potency below about 10 µM; note: potency is the fitted concentration of half-maximal effect); conditions: purified GBA, blue fluorogenic substrate, 40 min
Lysosomal acid glucosylceramidase (Homo sapiens), sequence (P04062 whole entry, looked up): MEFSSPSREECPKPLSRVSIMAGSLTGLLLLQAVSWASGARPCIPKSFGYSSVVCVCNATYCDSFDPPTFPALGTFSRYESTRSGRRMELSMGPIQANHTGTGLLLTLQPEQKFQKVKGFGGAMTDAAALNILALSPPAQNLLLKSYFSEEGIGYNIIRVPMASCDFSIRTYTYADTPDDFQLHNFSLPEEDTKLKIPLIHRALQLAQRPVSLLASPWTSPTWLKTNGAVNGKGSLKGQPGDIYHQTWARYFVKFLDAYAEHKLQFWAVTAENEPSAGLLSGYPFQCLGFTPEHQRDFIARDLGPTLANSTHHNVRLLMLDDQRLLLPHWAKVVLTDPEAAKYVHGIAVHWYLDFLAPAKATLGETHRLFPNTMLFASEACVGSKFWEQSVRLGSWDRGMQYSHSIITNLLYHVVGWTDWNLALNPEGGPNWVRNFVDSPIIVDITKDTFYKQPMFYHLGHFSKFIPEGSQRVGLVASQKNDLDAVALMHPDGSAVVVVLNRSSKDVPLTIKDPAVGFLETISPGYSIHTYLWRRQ
Outline: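 Normal human glucocerebrosidase (0.2 nM) with blue fluorogenic substrate (80 uM final) in citrate/phosphate pH 5.9 with 10mM sodium taurocholate, 0.01% tween-20; 40 min RT, NaOH/glycine stop; fluorescence Ex 365/Em 440; AC50 from a titration from 0.6 nM upwards.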

[15] = biological target: Glucocorticoid receptor (Homo sapiens) (UniProt P04150); assay: GR-EFC Redistribution (AID 451; calls by dose curve; note: potency is the fitted concentration of half-maximal effect); conditions: CHO-K1 GR-EFC translocation, beta-gal luminescence, 2 h
Outline: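 CHO-K1 cells expressing nuclear EA and GR-ED fragments of b-gal; compounds titrated up to 46 uM final, 2 h at 37 C. GR nuclear translocation read as complemented b-gal luminescence after 1 h RT detection.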

[16] = biological target: Cytochrome P450 3A4 (Homo sapiens) (UniProt P08684); assay: qHTS Assay for Activators of Cytochrome P450 3A4 (AID 885); note: nearly all actives have a fitted effect of over 65% in size
Cytochrome P450 3A4 (Homo sapiens), sequence (P08684 whole entry, looked up): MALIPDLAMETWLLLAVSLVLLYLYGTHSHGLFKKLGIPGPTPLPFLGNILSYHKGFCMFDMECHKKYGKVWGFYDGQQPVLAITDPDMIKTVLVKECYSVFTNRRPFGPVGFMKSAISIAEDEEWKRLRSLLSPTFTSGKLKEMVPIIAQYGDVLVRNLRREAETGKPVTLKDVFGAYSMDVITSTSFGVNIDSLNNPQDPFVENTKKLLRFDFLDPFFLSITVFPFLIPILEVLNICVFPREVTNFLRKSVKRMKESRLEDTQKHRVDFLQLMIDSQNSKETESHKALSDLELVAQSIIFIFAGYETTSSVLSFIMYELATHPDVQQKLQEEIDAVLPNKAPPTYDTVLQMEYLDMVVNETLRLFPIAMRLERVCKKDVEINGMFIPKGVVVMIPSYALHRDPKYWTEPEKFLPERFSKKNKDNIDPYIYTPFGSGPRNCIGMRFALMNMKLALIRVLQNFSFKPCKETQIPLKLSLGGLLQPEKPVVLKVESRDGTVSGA
Outline: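 CYP3A4 activity: Luciferin-PPXE O-dealkylation, 25uM substrate, 200mM KPO4, RT throughout. Read-out is luciferase luminescence; higher values reflect activation.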

[17] = biological target: Cytochrome P450 2C9 (Homo sapiens) (UniProt P11712); assay: qHTS Assay for Inhibitors and Substrates of Cytochrome P450 2C9 (AID 883); note: % is set by controls: 0 for no effect and ±100 for the full control effect; nearly all actives have a fitted effect of over 60% in size
Cytochrome P450 2C9 (Homo sapiens), sequence (P11712 whole entry, looked up): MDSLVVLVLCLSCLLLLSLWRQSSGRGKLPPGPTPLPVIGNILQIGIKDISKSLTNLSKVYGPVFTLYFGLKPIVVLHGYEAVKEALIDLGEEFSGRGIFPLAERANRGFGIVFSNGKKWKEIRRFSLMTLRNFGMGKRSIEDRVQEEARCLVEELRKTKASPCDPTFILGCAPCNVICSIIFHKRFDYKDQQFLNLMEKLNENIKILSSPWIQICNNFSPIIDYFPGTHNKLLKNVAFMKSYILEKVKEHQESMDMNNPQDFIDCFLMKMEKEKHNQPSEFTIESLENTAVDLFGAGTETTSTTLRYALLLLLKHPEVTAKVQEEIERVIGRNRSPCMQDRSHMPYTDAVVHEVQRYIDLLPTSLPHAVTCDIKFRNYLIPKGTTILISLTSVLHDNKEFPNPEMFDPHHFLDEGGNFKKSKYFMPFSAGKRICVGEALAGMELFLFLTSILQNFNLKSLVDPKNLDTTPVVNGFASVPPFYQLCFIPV
Outline: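 10nM CYP2C9 + 100uM Luciferin-H (=KM), 25mM KPO4; cpd 10 min 37C; NADPH regen, 60 min 37C; stop/detect with P450 Glo-Buffer 20 min; luminescence. Norm. to 57uM sulphaphenazole as full inhibition.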

[18] = biological target: Cytochrome P450 3A4 (Homo sapiens) (UniProt P08684); assay: qHTS Assay for Inhibitors and Substrates of Cytochrome P450 3A4 (AID 884); note: potency is the fitted concentration of half-maximal effect; nearly all actives have a fitted effect of over 50% in size
Outline: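 Luminescent readout of luciferin produced by CYP3A4 (20 nM) dealkylation of Luciferin-PPXE, 25 uM (its KM). NADPH-driven reaction ran 60 min at RT after 10 min compound preincubation; data scaled to 57 uM ketoconazole as 100% inhibition.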

[19] = measured here: cell count channel max response
[20] = measured here: lipid channel max response

SMILES	activity change, negative = inhibition [1]	Potency [2]	activity change, negative = inhibition [3]	activity, negative = inhibition [4]	Potency [5]	outcome [6]	Potency [7]	activity change, negative = inhibition [8]	max response [8, 19] [%]	max response [8, 20] [%]	Potency [9]	Potency [10]	Potency [11]	Potency [12]	Potency [13]	Potency [14]	Potency [15]	Potency [16]	activity change, negative = inhibition [17]	Potency [18]
c1nc(NC2CCNCC2)c2cc(-c3ccoc3)ccc2n1	-0.789% (inactive)	25.1 µM (active)	12.3% (inactive)	-3% (inactive)	> 46 µM (inactive)	inactive	inactive	0.0897% (inactive)	13.4	11.3	0.891 µM (active)	1 µM (active)	0.631 µM (active)	inactive	inactive	–	–	–	–	–
COc1ncc2nc(C)c(=O)n(C3CC3)c2n1	-5.11% (inactive)	3.98 µM (active)	-4.48% (inactive)	-11.2% (inactive)	> 9.22 µM (inactive)	inactive	inactive	4.19% (inactive)	28.7	29.7	inactive	inactive	–	–	inactive	> 11.4 µM (inactive)	> 46 µM (inactive)	inactive	–	–
CCNc1ncc2ncc(=O)n(C3CC3)c2n1	-20.4% (inactive)	3.16 µM (active)	-6.86% (inactive)	-6.01% (inactive)	> 9.22 µM (inactive)	inactive	–	3.55% (inactive)	13.3	13.9	14.1 µM (active)	11.2 µM (active)	–	inactive	inactive	> 11.4 µM (inactive)	> 46 µM (inactive)	–	–	–
Cc1noc(C)c1-c1cc(N2CCN(C)CC2)ncn1	4.49% (inactive)	10 µM (active)	-0.822% (inactive)	7.9% (inactive)	> 46 µM (inactive)	inactive	inactive	3.89% (inactive)	22.8	26.7	inactive	inactive	inactive	inactive	inactive	–	> 46 µM (inactive)	–	31% [at 2.29 µM] (inactive)	–
COc1ccccc1-c1cncnc1NCCNC(C)=O	-8.57% (inactive)	inactive	1.19% (inactive)	2.82% (inactive)	–	inactive	inactive	0.0705% (inactive)	19.9	19	inactive	inactive	inactive	inactive	inactive	–	> 46 µM (inactive)	inactive	–	2 µM (active)
CCNc1ncc2nc(-c3ccc(OC)cc3)c(=O)n(CCOC)c2n1	-6.96% (inactive)	1.26 µM (active)	6.8% (inactive)	-11.3% (inactive)	> 9.22 µM (inactive)	inactive	inactive	4.42% (inactive)	20.7	27.3	inactive	inactive	inactive	inactive	inactive	–	> 46 µM (inactive)	inactive	–	–
